Bioassay records deposited in PubChem by several laboratories.
CYP2C19 inhib = blocks human cytochrome P450 2C19 | 96,000 tested, 21% active | CYP2C19 Supersomes, luciferin-H EGE luminescence, 30 min | AID 778 | P33261 | inhibition, % at 5 µM;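 active means CYP2C19 inhibition above a set limit at 5 µM in the primary screen, cut at about 50% in these data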;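 further: plate controls were negative control wells for no effect and 2.5 mM tranylcypromine positive control for full effect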
CYP2C9 inh = blocks human cytochrome P450 2C9; P11712; inhibition, % at 5 µM; 96,000 tested, 20% active; CYP2C9 Supersomes, luciferin-H conversion, luminescence;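 active means blocking of liver enzyme CYP2C9 beyond about 50% at 5 µM, limit read from the data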
Target sequence (P11712 whole entry, looked up): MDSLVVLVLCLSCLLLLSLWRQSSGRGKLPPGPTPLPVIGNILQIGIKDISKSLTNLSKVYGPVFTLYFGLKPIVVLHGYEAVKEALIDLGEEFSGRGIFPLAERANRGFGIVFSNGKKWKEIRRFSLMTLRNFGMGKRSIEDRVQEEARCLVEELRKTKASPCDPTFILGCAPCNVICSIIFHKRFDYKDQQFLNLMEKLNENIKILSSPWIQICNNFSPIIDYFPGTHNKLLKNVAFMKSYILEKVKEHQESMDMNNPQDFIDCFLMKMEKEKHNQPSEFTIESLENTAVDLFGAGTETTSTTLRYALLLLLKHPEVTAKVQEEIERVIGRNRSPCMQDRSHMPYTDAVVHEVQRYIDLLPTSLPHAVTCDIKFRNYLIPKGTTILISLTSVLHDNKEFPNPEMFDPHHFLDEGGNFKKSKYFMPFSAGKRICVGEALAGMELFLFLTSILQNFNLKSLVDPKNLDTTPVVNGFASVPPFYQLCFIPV
Measles CPE = protection of cells from measles virus; Measles virus-infected cells, CPE protection, absorbance; protection (pct of control), % at 4 µM; 140,000 tested, 1.5% active; AID 841; in the data active means protection mostly above about 24%, no sharp cut-off; inactive means mostly below about 26%
CYP2C9 activ = increases human cytochrome P450 2C9 activity | P11712 | recombinant CYP2C9, luciferin-H conversion, luminescence; stronger effect = higher value; factor 1 = untreated enzyme, 0 = blocked | activation factor at 5 µM | 96,000 tested, 1.4% active | AID 1024;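 active means activation factor of 2 or more for CYP2C9 at a 5 µM dose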;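 further: 0 = sulfaphenazole-blocked wells and 1 = vehicle-only wells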
CYP2C19 activ = cytochrome P450 2C19 (human) activation. activation factor at 5 µM. P33261. recombinant CYP2C19, luciferin-H EGE luminescence; stronger effect = higher value; 0 = fully inhibited enzyme, 1 = untreated enzyme. 96,000 tested, under 10 active;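 active means activation factor of at least 2 at 5 µM in the primary screen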;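 further: 0 = wells with 2.5 mM tranylcypromine and 1 = vehicle-only wells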
Numbers without * were called inactive; · = no result shown. In the library only some 22% were active in any assay of this set; here they are far more common.

SMILES	CYP2C19 inhib	CYP2C9 inh	Measles CPE	CYP2C9 activ	CYP2C19 activ
COc1cc(/C=C/c2cc(OC(C)=O)c3ccccc3n2)c(OC(C)=O)c([N+](=O)[O-])c1	75.4*	79.3*	4.3	0.2	0.2
CC(=O)c1cc2c(cc1NS(=O)(=O)c1ccc3c(c1)OCCO3)OCO2	98.7*	-71.0	10.9	1.7	0
COCCOC(=O)C1=C(C)OC(N)=C(C#N)C1c1ccc2c(c1)OCO2 (stereo unspecified)	80.4*	67.9*	0.8	0.3	0.2
CC(=O)NCCn1c(SCC(=O)NCC2CCCO2)nc2ccccc2c1=O (stereo unspecified)	·	·	51.8*	·	·
O=C(O)CCC(=O)Nc1ccc(Br)c(Cl)c1	5.6	25.7	43.0	0.7	0.9
CCCSc1nc(N2CCOCC2)c2c(c1C#N)CC(C)(C)SC2	34.7	66.5*	11.0	0.3	0.7
Cc1cccc(C)c1-n1nnnc1S(=O)(=O)Cc1ccccc1Cl	42.5	83.3*	26.3	0.2	0.6
Cc1nc(NCCc2ccccc2F)c(C#N)c(C)c1[N+](=O)[O-]	26.2	67.8*	11.1	0.3	0.7
O=C(O)c1ccc(COc2ccc3c4c(c(=O)oc3c2)CCC4)o1	10.1	4.2	9.9	1	0.9
CCCNC(=O)CN(C)S(=O)(=O)c1c(C)cc(C)cc1C	·	·	3.3	·	·
COc1ccc(NC(=O)c2c(OC)cccc2OC)c(OC)c1	17.9	20.3	11.1	0.8	0.8
COc1ccc(N2C(=O)c3ccc(NC(C)=O)cc3C2=O)cc1	11.8	55.4*	·	0.4	0.9
COc1ccc(C2C(C#N)=C(N)Oc3n[nH]c(C)c32)cc1Cn1cc([N+](=O)[O-])cn1 (stereo unspecified)	21.2	66.8*	19.8	0.3	0.8
CC(C(=O)Nc1ccc2c(c1)OCCO2)c1ccc([N+](=O)[O-])cc1 (stereo unspecified)	·	·	26.1	·	·
CCOCCCNC(=O)CN(Cc1ccc(Cl)cc1)S(C)(=O)=O	12.9	-3.5	5.2	1	0.9
CCOc1ccc(-c2[nH]ncc2Oc2ccccc2OCC)c(O)c1	90.4*	88.2*	9.2	0.1	0.1
C=CCn1c(SCC(=O)NCC2CCCO2)nnc1C1CCCCC1 (stereo unspecified)	7.5	14.9	7.7	0.9	0.9
O=C(CSc1nnc(-c2ccccc2)o1)c1ccc2c(c1)OCCO2	10.7	14.9	1.3	0.9	0.9
COc1cccc2c1OC1(C)CC2NC(=O)N1c1cccc(C(=O)Nc2ccc3c(c2)OCCO3)c1 (stereo unspecified)	29.1	72.4*	16.8	0.3	0.7
CS(=O)(=O)Nc1ccc(Br)cc1C(=O)c1ccccc1	91.8*	87.7*	22.2	0.1	0.1
Cc1ccc(S(=O)(=O)CCc2nc3ccccc3n2CCC#N)cc1	51.1*	-1.8	15.5	1	0.5
COc1ccc(NC(=O)c2cc(OC)c(OC)c(OC)c2)cn1	56.0*	41.6	3.0	0.6	0.4
C=C(Cl)COC(=O)[C@H]1C2C=CC(C2)C1C(=O)O (stereo partly specified)	-3.4	12.6	20.0	0.9	1
CCn1c(SCC(=O)NC2CCCC2)nnc1-c1c[nH]c2ccccc12	41.9	78.5*	6.3	0.2	0.6
Cc1ccc(-c2noc(CN(C(=O)CCCCCN3C(=O)c4ccccc4C3=O)C(C)C)n2)cc1	96.3*	90.9*	18.9	0.1	0
SMILES	CYP2C19 inhib	CYP2C9 inh	Measles CPE	CYP2C9 activ	CYP2C19 activ
CCOC(=O)/C=C1\CC(=O)Nc2nonc2N1	9.2	1.8	7.9	1	0.9
CCCNS(=O)(=O)c1ccc(OCC(=O)N2CCC(C(=O)OCC)CC2)cc1	-5.4	20.9	15.3	0.8	1.1
O=C(C1CCC1)N1CCc2cc(S(=O)(=O)NCC3COc4ccccc4O3)ccc21 (stereo unspecified)	17.2	24.6	7.8	0.8	0.8
Clc1nc2sccn2c1/C=N/n1cnc2ccccc21	25.4	21.4	5.7	0.8	0.7
CC(C)C(C(=O)Nc1ccc2c(c1)OCO2)N1C(=O)c2ccccc2C1=O (stereo unspecified)	49.0	52.4*	21.7	0.5	0.5
Cc1ccc(-c2nc(C#N)c(NCc3ccco3)o2)cc1	40.1	58.3*	8.7	0.4	0.6
Cc1nnc(N)nc1C	3.2	21.9	8.4	0.8	1
CC(C)(C)c1ccc(C(=O)CCCSC2=C(C#N)C(c3ccco3)C3=C(CCCC3=O)N2)cc1 (stereo unspecified)	40.2	66.8*	1.5	0.3	0.6
CC(=O)Nc1ccc(N/C=C/C(=O)C(C)(C)C)cc1	-0.3	4.0	7.3	1	1
Cc1noc(C)c1CSCC(=O)NC1=NCCS1	34.8	28.3	·	0.7	0.7
CCn1c(C(=O)N2CCCC(C(=O)O)C2)cc2sccc21 (stereo unspecified)	·	·	3.5	·	·
Cc1onc(-c2ccccc2Cl)c1C(=O)N1CCc2ccccc2C1	54.2*	45.8	13.6	0.5	0.5
Cn1c(C(=O)O)c(CC(=O)Nc2ccccc2F)c2ccccc21	59.4*	93.0*	12.3	0.1	0.4
CCNC(=O)c1ccccc1NC(=O)c1cccc(S(=O)(=O)N2CCOCC2)c1	·	·	3.6	·	·
Cc1ccc(S(=O)(=O)NCCC(=O)OCn2nnc3ccccc3c2=O)cc1	-0.1	-3.2	3.9	1	1
c1ccc(OCc2nn3c(C4CCCCC4)nnc3s2)cc1	13.5	51.3*	0.7	0.5	0.9
CC(C)(C)n1nc2c(c1NC(=O)Cc1cccs1)CSC2	37.6	76.5*	20.3	0.2	0.6
Cc1ccc(N2CC(C(=O)NCc3cccs3)CC2=O)cc1 (stereo unspecified)	13.4	-13.9	14.4	1.1	0.9
Cc1csc(NC(=O)C(CC(C)C)NS(=O)(=O)c2ccc3c(c2)oc(=O)n3C)n1 (stereo unspecified)	35.8	55.1*	7.7	0.4	0.6
O=C(Nc1ccncc1)c1cncc(Br)c1	86.6*	29.9	7.3	0.7	0.1
CCC1(C(=O)OC)NC(c2ccco2)C2C(=O)N(c3ccccc3)C(=O)C21 (stereo unspecified)	23.0	1.2	78.4*	1	0.8
CC(C)/C=C1\CCCCC1N(C)C(=O)NC(C)C (stereo unspecified)	58.5*	34.6	4.2	0.7	0.4
CN(C)S(=O)(=O)c1ccc(C(=O)OCC(=O)Nc2ccccc2OC(F)F)cc1	8.1	58.2*	4.3	0.4	0.9
CCOC(=O)c1oc2cc(O)ccc2c(=O)c1-c1ccccc1OC	5.6	28.3	5.5	0.7	0.9
O=c1sc2ccccc2n1COc1ccc(Cl)cc1	99.7*	94.1*	7.8	0.1	0
SMILES	CYP2C19 inhib	CYP2C9 inh	Measles CPE	CYP2C9 activ	CYP2C19 activ
CCCn1c(=O)c(C(=O)NCc2ccc(OC)c(OC)c2)c(O)c2ccccc21	38.8	87.1*	9.4	0.1	0.6
CCOc1ccc(N(CC(=O)Nc2ccccc2C)S(=O)(=O)c2c(C)noc2C)cc1	86.7*	48.3	12.0	0.5	0.1
CCOCCCNC(=O)CCC(=O)NNc1nc2ccccc2c2nc(-c3ccccc3)nn12	·	·	17.6	·	·
CCC1=NN2C(=N)/C(=C/c3c(C)nn(-c4ccccc4)c3Cl)C(=O)N=C2S1	·	·	71.3*	·	·
O=C1C(NS(=O)(=O)c2cccs2)=C(N2CCN(c3ccccc3)CC2)C(=O)c2ccccc21	28.6	63.2*	4.2	0.4	0.7
OCCN1CCN(C(=S)c2ccc(Cl)c(Cl)c2)CC1	29.9	-5.7	-0.4	1.1	0.7
